PubChem BioAssay (NCI)
“And” between values parts separate entries of the source, which are not always exact repeats. Equal entries are not always repeated. About 79,000 compounds went through this panel and 15% of them were active in at least one assay; those are over-represented in the sample as a whole. Values without a mark were called inactive. The source made the active and inactive calls. Cut-off read from the data, not from the text of the source: active = growth inhibition above about 70%; inactive = the rest.

Assay: NCI Yeast Anticancer Drug Screen. Data for the bub3 strain (AID 167)
Details: S. cerevisiae bub3 mutant strain, hits give high values; at 50.0 µM unless noted
Method: Growth inhibition of yeast strains with defined genetic alterations is measured as a screen for potential anti-cancer activity. Selected strains with alterations in DNA damage repair or cell cycle control were exposed to compounds and growth inhibition was measured relative to vehicle treated controls. The strain used in this assay is bub3

SMILES | growth inhibition
COc1ccc(NC(=O)CC(=O)N2N=C(N3c4ccccc4Sc4ccccc43)CC2c2ccccc2)cc1 (stereo not given) | 4.8%
Cc1ccc(C)c(CCCCS(=O)(=O)O)c1 | 1.2%
Cc1cc(Cl)ccc1NC(=O)C1C(=O)N(c2ccc(Cl)cc2C)C(=O)/C1=N\N (stereo not given) | -9.1%
CC(C)(C)SC(=S)SCC(=O)c1ccc(F)cc1 | -1.65%
NC(=O)C1CC1 | 9.25%
C(=Nc1cccc2ccccc12)c1cccs1 | 0.25%
O=[N+]([O-])c1ccc(/C=N/Nc2nnc3c4ccccc4c4ncccc4c3n2)o1 | -33.8%
CC(C)NCC(O)COc1cccc2[nH]c3ccccc3c12 (stereo not given) | -0.8%
CC[N+](C)(CC)CCNC(=O)C(c1ccccc1)c1ccccc1 | 6.65%
Cc1ccc(-c2nc3ccc(Cl)cc3[nH]2)cc1 | 30.1%
C=CCSCc1ccccc1 | -2.15%
CC(=O)c1cccc(NC(=O)Oc2cc(=O)oc3ccccc23)c1 | 38.2%
Cc1ccccc1C(=O)NCC(=O)O | -4.1%
c1ccc2nc(CCC3CCCCN3)ccc2c1 (stereo not given) | -2.1%
CCCC(=O)OCC1OC(n2cc(F)c(=O)[nH]c2=O)CC1OC(=O)CCC (stereo not given) | -13.9%
O=c1[nH]cnc2nc(N3CCOCC3)sc12 | -6.5%
OCc1ccccc1Sc1ccccc1CO | -31.6%
Cc1ccc(C)c(NC(=O)Nc2ccccc2)c1 | 0.35%
CCCCOC/N=C(/N)NC#N | -4.1%
Cc1ccc2nc(-c3ccc(F)cc3)cc(C(=O)O)c2c1 | 10.2%

SMILES | growth inhibition
C=C1CC2(OC1=O)c1ccccc1C=Cc1ccccc12 | 47.5%
CC(=O)C1=CC2(OC3CCC(O)(C(=O)CO)C(C)O3)C(=O)c3c(cc4cccc(O)c4c3O)CC2C(O)C1O (stereo not given) | 20.8%
CC[N+](CC)(CC)Cc1cn(S(=O)(=O)c2ccccc2)c2ccccc12 | -0.7%
Clc1ccc(Oc2ncnc3nc[nH]c23)cc1 | -1.5%
CC1=NN(C(=O)Nc2ccc(Cl)cc2)C(=O)C2CCC(=O)N12 (stereo not given) | -0.45%
CNC(=O)C1C(=O)NC(=O)C1=C1CCCC1 (stereo not given) | 8.1%
CCC1CC(C)=CCN1S(=O)(=O)c1ccc(C)cc1 (stereo not given) | 12.2%
Cn1c(=O)c2[nH]c(Nc3cccc(Cl)c3)nc2n(C)c1=O | -1.85%
CCOC(=O)/C(SC#N)=C(/N)N1CCCC1 | 0.75%
Cc1ccc(NC(=O)c2ccc(OP(=O)(O)Nc3ccc(C)cc3)cc2)cc1 | -5.2%
Cc1ccc(=O)[nH]n1 | -16.1% and -27.5%
COc1ccc(-c2sc(C)nc2O)cc1 | -15.5%
COc1cccc(C(c2ccccc2)C(CC(=O)O)CC(=O)O)c1 (stereo not given) | -2.1%
NC(N)=NC(N)=Nc1cc(Cl)c(Cl)cc1Cl | 99.2% (active)
O=C(CCS(=O)(=O)CCC(=O)c1ccccc1)c1ccccc1 | -4.4%
O=c1cc2ccc(Cl)cc2n[nH]1 | -14.3%
CCCCCC=C(C(=O)OCC)C(=O)OCC | -30.4%
Cc1nc(CO)c(-c2ccc([N+](=O)[O-])cc2)o1 | -13.1%
CCCCCCC1(C)NC(=O)NC1=O (stereo not given) | 6.3%
CC(=O)CCC(C)C1CCC2C3CCC4CCCCC4(C)C3CCC12C (stereo not given) | -2.15%
